The record followed here is PubChem BioAssay (NCATS).

Inconclusive results are not listed. The source made the active and inactive calls. Calls come from the whole dose curve; as a rule, active = well fitted cell-killing curve with a large enough effect; inconclusive = small, poorly fitted or top-dose-only effect, or effect the other way; inactive = no such curve, though single readings can be large or run the other way.
Potency is the fitted concentration of half-maximal effect.

The nature of this test: Quantitative High-Throughput drug screen in 47 multiple myeloma cell lines against the NCATS MIPE library collection: KMS34_JCRB cell viability assay (AID 1918985).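 For viability, percent of control: 100% = DMSO-only wells and 0% = media-only wells.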 Note: nearly all actives have a fitted effect of over 40% in size. Conditions: KMS34 myeloma viability, CellTiter-Glo ATP luminescence, 48 h; series mostly up to 45.8 µM; viability, percent of control: at the top concentration. In a few lines:
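ATP-based luminescence (CellTiter-Glo, 5 min RT incubation) quantified surviving cells following two days' treatment with MIPE 4.0 agents at 37 °C, 5% CO2.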
(ATP-based viability assays read luminescence as a measure of living cells.)
In the case of `COc1ccc(-c2cc3c(C)nc(N)nc3n(C3CCC(OCCO)CC3)c2=O)cn1` (centres undefined), the Potency was 0.0743 µM (active). On the same count and under the same terms, for `CCc1c2c(nc3ccc(O)cc13)-c1cc3c(c(=O)n1C2)COC(=O)[C@]3(O)CC` the value was 0.264 µM (active); for `Cc1ccc(NC(=O)C2(c3ccc4c(c3)OC(F)(F)O4)CC2)nc1-c1cccc(C(=O)O)c1`, 0.0935 µM (active). For `C#Cc1cccc(Nc2ncnc3cc(OC)c(OCCCCCCC(=O)NO)cc23)c1`, the Potency was 1.05 µM (active). As to `O=C(O)[C@H](Cc1c[nH]c2ccccc12)N1C(=O)c2ccccc2C1=O`, the “viability, percent of control” value was 113% [at 92.2 µM] (inactive). Turning to `O=C(O)c1ccc2cc(-c3ccc(O)c(C45CC6CC(CC(C6)C4)C5)c3)ccc2c1`, the Potency is 13.2 µM (active). On to `CC(NCc1ccc2c(c1)nc(NC(=O)c1ccc(-c3cn[nH]c3)s1)n2CC(C)(C)O)C(C)(C)C` (centres undefined), for which the Potency is 0.372 µM (active).

On to `Cc1cc(N2CCOCC2)cc2[nH]c(-c3c(NC[C@@H](O)c4cccc(Cl)c4)cc[nH]c3=O)nc12`, for which the Potency is 0.469 µM (active). Same read-out and setting: to `CC1(O)CC(c2nc(-c3ccc4ccc(-c5ccccc5)nc4c3)c3c(N)nccn23)C1` (centres undefined) belongs 0.59 µM (active); to `Nc1cc(C(F)(F)F)c(-c2cc(N3CCOCC3)nc(N3CCOCC3)n2)cn1`, 0.833 µM (active). `Nc1ncnc2c1c(-c1cnc3[nH]ccc3c1)nn2C1CCCC1`: the Potency is 1.87 µM (active). As to `CCN(CC)CCCCNc1ncc2cc(-c3cc(OC)cc(OC)c3)c(NC(=O)NC(C)(C)C)nc2n1`, the Potency is 33.2 µM (active).

Take `CCOc1ccccc1OCCNC(C)Cc1ccc(OC)c(S(N)(=O)=O)c1` (centres undefined): the “viability, percent of control” value was 90.7% (inactive).

In the case of `COc1cc2nccc(Oc3ccc(NC(=O)C4(C(=O)Nc5ccc(F)cc5)CC4)cc3)c2cc1OC`, the Potency is 14.8 µM (active). The same measure, in the same setting: to `C[C@@]12O[C@@H](C[C@]1(O)CO)n1c3ccccc3c3c4c(c5c6ccccc6n2c5c31)CNC4=O` belongs 0.526 µM (active); to `CN(C)CC=CC(=O)Nc1cc2c(Nc3ccc(F)c(Cl)c3)ncnc2cc1O[C@H]1CCOC1`, 20.9 µM (active); to `O=c1[nH]nc(Sc2ncc([N+](=O)[O-])s2)n1-c1ccc2c(c1)OCCO2`, 2.09 µM (active). Same read-out and setting: to `COc1cc2c(NC3CCN(C(C)C)CC3)nc(C3CCCCC3)nc2cc1OCCCN1CCCC1` belongs 5.26 µM (active); to `O=C(Nc1cc(C(F)(F)F)cc(C(F)(F)F)c1)c1cc(Cl)ccc1O`, 1.48 µM (active).

Consider `CCCCc1nc2cc(C=CC(=O)NO)ccc2n1CCN(CC)CC`, for which the Potency was 0.372 µM (active). Still for that read-out and setting: to `Cn1cc(-c2[nH]c3cc(NC(=O)[C@H](N)C4CCCCC4)cc4c3c2C=NNC4=O)cn1` belongs 4.69 µM (active); to `O=C(C=Cc1cccc(S(=O)(=O)Nc2ccccc2)c1)NO`, 1.36 µM (active). `CC(=O)OCC(=O)[C@@]1(O)[C@H](C)C[C@H]2[C@@H]3C=C(C)C4=Cc5c(cnn5-c5ccccc5)C[C@]4(C)[C@@H]3[C@@H](O)C[C@@]21C`: the Potency was 8.33 µM (active). Same read-out and setting: to `CC1(C)CCC(c2ccc(Cl)cc2)=C(CN2CCN(c3ccc(C(=O)NS(=O)(=O)c4ccc(N[C@H](CCN5CCOCC5)CSc5ccccc5)c(S(=O)(=O)C(F)(F)F)c4)cc3)CC2)C1` belongs 9.35 µM (active). For `CCn1cc(-c2ccnc3[nH]c(-c4cccc(CN(C)C)c4)cc23)c(-c2ccc(NC(=O)N(C)C)cc2)n1`, the Potency is 10.5 µM (active). The same measure, in the same setting: for `O=C(c1ccc(Nc2nccc(-c3cc4ccccc4s3)n2)cc1)N1CCC(N2CCCC2)CC1` the value was 11.8 µM (active). `CNC(=O)c1ccc(N2C(=S)N(c3cnc(C#N)c(C(F)(F)F)c3)C(=O)C23CCC3)cc1F`: the “viability, percent of control” value is 111% (inactive). Regarding `C=CC(=O)Nc1cccc(Oc2nc(Nc3ccc(N4CCN(C)CC4)cc3OC)ncc2Cl)c1`, the Potency was 16.6 µM (active). Take `COc1ccc(-n2nc(C(N)=O)c3c2C(=O)N(c2ccc(N4CCCCC4=O)cc2)CC3)cc1`: the “viability, percent of control” value is 142% (inactive). As for `OCc1ccc(-c2ccc(-c3ccc(CO)s3)o2)s1`, the Potency is 18.7 µM (active). Turning to `c1nc2nc(Nc3ccc(N4CCOCC4)cc3)nc(NC3CCCCC3)c2[nH]1`, the Potency is 5.26 µM (active).

With `COc1cc(OC2CCN(C)CC2)ccc1Nc1ncc2c(n1)n(C1CCCC1)c(=O)n2C`, the Potency is 16.6 µM (active). As to `Nc1ncnc2c1c(-c1cccc(OCc3ccccc3)c1)cn2C1CC(CN2CCCC2)C1` (centres undefined), the Potency was 11.8 µM (active).

For `CC(C)c1cc(C(=O)N2Cc3ccc(CN4CCN(C)CC4)cc3C2)c(O)cc1O`, the Potency is 0.235 µM (active).
